We go through six compounds from the supplement of paper PMC9262897, “Low-cost anti-mycobacterial drug discovery using engineered E. coli” (Nature Communications, 2022).

Structures can show the parent of a compound that is named as a salt. ± gives the standard deviation of the averaged measurements.

Holding throughout (experiment): growth (OD600 after 10 h); higher = more growth (less inhibition)
Assay [1] deals with E. coli TESEC Alr+ wild-type control. Conditions: compound 0.1 mM; raw OD600 reference: median of DMSO wells 0.241, cell-free background 0.041. The method, then: (§1)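 TESEC Mtb Alr E. coli, or the Alr+ wild-type control, in 384-well plates with Prestwick library compounds at 0.1 mM and 1% DMSO, across arabinose induction levels of 1E3 to 1E7 nM. Growth is read as OD600 after 10 h at 37 °C in triplicate biological replicates.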

The subject of assay [2] is E. coli TESEC Mtb Alr. Particulars: compound 0.1 mM. The protocol:
as §1

Assay [3] deals with E. coli TESEC Mtb Asd. Particulars: compound 0.1 mM. The method, then: (§2)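 TESEC E. coli strains in which the native enzyme is deleted and replaced by arabinose-inducible Mtb Asd, DapB, CysH or TrpD, each grown in its selective medium. Strains were screened against the Prestwick library at 0.1 mM and 1% DMSO in 384-well format at low and high arabinose induction. Growth is read as OD600 after 10 h in triplicate.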

The subject of assay [4] is E. coli TESEC Mtb DapB. Conditions: compound 0.1 mM. The protocol: as §2
Assay [5] relates to E. coli TESEC Mtb Alr. Conditions: compound 0.1 mM. The protocol:
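TESEC Mtb Alr E. coli (ΔaraC ΔtolC ΔentC Δalr ΔdadX, arabinose-inducible Mtb Alr) or the Alr+ wild-type control strain, grown in defined M9-fructose medium without D-alanine in 96-well plates with Prestwick library compounds at 0.1 mM and 1% DMSO. Low Alr induction is 0.1 µM arabinose and high induction is 10 mM arabinose.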
This is another data set of the same source.

The mark [6] stands for this setting: arabinose 1000 nM, raw OD600 reference: median of DMSO wells 0.294, cell-free background 0.041.
Where [7] appears, read: arabinose 10000 nM, raw OD600 reference: median of DMSO wells 0.264, cell-free background 0.041.
Where [8] appears, read: arabinose 100000 nM, raw OD600 reference: median of DMSO wells 0.201, cell-free background 0.041.
The mark [9] stands for this setting: arabinose 1000000 nM, raw OD600 reference: median of DMSO wells 0.193, cell-free background 0.041.
Setting [10] is: arabinose 10000000 nM, raw OD600 reference: median of DMSO wells 0.146, cell-free background 0.041.
[11] abbreviates: arabinose induction (level): High, raw OD600 reference: median of DMSO wells 0.331, cell-free background 0.041.
The mark [12] stands for this setting: arabinose induction (level): Low, raw OD600 reference: median of DMSO wells 0.417, cell-free background 0.041.
Where [13] appears, read: arabinose induction (level): High, raw OD600 reference: median of DMSO wells […], cell-free background 0.041.
[14] abbreviates: arabinose induction (level): Low, raw OD600 reference: median of DMSO wells 0.227, cell-free background 0.041.
[15] abbreviates: arabinose 100 nM, raw OD600 reference: median of DMSO wells 0.413, cell-free background 0.052.
Where [16] appears, read: arabinose 10000000 nM, raw OD600 reference: median of DMSO wells […], cell-free background 0.052.

Consider `CC(CN(C)C)CN1c2ccccc2CCc2ccccc21` (configuration not stated) [Trimipramine maleate salt], for which the growth worked out at 0.167 ± 0.0021 in assay [1]; 0.204 ± 0.012 in assay [2] (setting [6]); 0.3 ± 0.0057 in assay [2] (setting [7]); 0.184 ± 0.013 in assay [2] (setting [8]); 0.15 ± 0.0042 in assay [2] (setting [9]); 0.156 ± 0.0021 in assay [2] (setting [10]). In addition, the growth is 0.141 ± 0.019 in assay [3] (setting [11]); 0.267 ± 0.046 in assay [3] (setting [12]); 0.195 ± 0.035 in assay [4] (setting [13]); 0.219 ± 0.027 in assay [4] (setting [14]); 0.395 ± 0.0065 in assay [5] (setting [15]); 0.337 ± 0.0056 in assay [5] (setting [16]).
Turning to `CC1(C)O[C@@H]2C[C@H]3[C@@H]4C[C@H](F)C5=CC(=O)C=C[C@]5(C)[C@@]4(F)[C@@H](O)C[C@]3(C)[C@]2(C(=O)CO)O1` [Fluocinolone acetonide], the growth in assay [1] stood at 0.174 ± 0.0075; in assay [2] (setting [6]), 0.262 ± 0.01; in assay [2] (setting [7]), 0.263 ± 0.0058; in assay [2] (setting [8]), 0.153 ± 0.0083; in assay [2] (setting [9]), 0.146 ± 0.0019; in assay [2] (setting [10]), 0.144 ± 0.0033. Also, the growth was 0.198 ± 0.02 in assay [3] (setting [11]); 0.401 ± 0.017 in assay [3] (setting [12]); 0.188 ± 0.019 in assay [4] (setting [13]); 0.239 ± 0.039 in assay [4] (setting [14]); 0.409 ± 0.0053 in assay [5] (setting [15]); 0.274 ± 0.0057 in assay [5] (setting [16]).
`CC(NCCC(c1ccccc1)c1ccccc1)c1ccccc1` (configuration not stated) [Fendiline hydrochloride]: the growth in assay [1] was determined as 0.03973 ± 0.00035; in assay [2] (setting [6]) it was 0.0413 ± 0.0034; in assay [2] (setting [7]), 0.03877 ± 0.00012; in assay [2] (setting [8]), 0.0416 ± 0.0018; in assay [2] (setting [9]) it was 0.0386 ± 0.00049; in assay [2] (setting [10]) it was 0.04153 ± 0.00035. Besides, the growth in assay [3] (setting [11]) turned out to be 0.0469 ± 0.0006; in assay [3] (setting [12]) it was 0.04653 ± 0.00025; in assay [4] (setting [13]), 0.0461 ± 0.00056; in assay [4] (setting [14]) it was 0.0491 ± 0.0046; in assay [5] (setting [15]), 0.4097 ± 0.0034; in assay [5] (setting [16]), 0.0578 ± 0.0028.
As for `CC(C(=O)O)c1ccc2c(c1)Cc1cccnc1O2` (configuration not stated) [Pranoprofen], the growth in assay [1] was 0.238 ± 0.0049; in assay [2] (setting [6]), 0.302 ± 0.013; in assay [2] (setting [7]) it was 0.271 ± 0.0097; in assay [2] (setting [8]), 0.192 ± 0.016; in assay [2] (setting [9]), 0.193 ± 0.0053; in assay [2] (setting [10]), 0.133 ± 0.0031. For the same compound, the growth in assay [3] (setting [11]) came out at 0.315 ± 0.03; in assay [3] (setting [12]), 0.367 ± 0.0097; in assay [4] (setting [13]), 0.192 ± 0.008; in assay [4] (setting [14]), 0.198 ± 0.013; in assay [5] (setting [15]), 0.415 ± 0.0046; in assay [5] (setting [16]) it was 0.316 ± 0.012.
Consider `CCOC(=O)C1=C[C@]2(CC)CCCN3CCc4c(n1c1ccccc41)[C@@H]32` [Vinpocetine], for which the growth was 0.216 ± 0.0075 in assay [1]; 0.271 ± 0.015 in assay [2] (setting [6]); 0.25 ± 0.0089 in assay [2] (setting [7]); 0.184 ± 0.015 in assay [2] (setting [8]); 0.145 ± 0.005 in assay [2] (setting [9]); 0.143 ± 0.0046 in assay [2] (setting [10]). Also, the growth in assay [3] (setting [11]) amounted to 0.232 ± 0.0031; in assay [3] (setting [12]), 0.379 ± 0.069; in assay [4] (setting [13]), 0.164 ± 0.0032; in assay [4] (setting [14]) it was 0.191 ± 0.0094; in assay [5] (setting [15]), 0.4094 ± 0.0032; in assay [5] (setting [16]), 0.337 ± 0.016.
For `CCCCOC(=O)c1ccc(O)cc1` [Butylparaben], the growth in assay [1] is 0.137 ± 0.0043; in assay [2] (setting [6]), 0.148 ± 0.0023; in assay [2] (setting [7]) it was 0.213 ± 0.0083; in assay [2] (setting [8]), 0.157 ± 0.0026; in assay [2] (setting [9]), 0.131 ± 0.0015; in assay [2] (setting [10]) it was 0.15 ± 0.0048. In addition, the growth in assay [3] (setting [11]) turned out to be 0.174 ± 0.0066; in assay [3] (setting [12]), 0.193 ± 0.017; in assay [4] (setting [13]) it was 0.175 ± 0.011; in assay [4] (setting [14]) it was 0.2066 ± 0.00083; in assay [5] (setting [15]), 0.376 ± 0.029; in assay [5] (setting [16]), 0.304 ± 0.019.
